This is a sample that favours compounds with a hit; in the whole collection about 18% have one here.
TDP1 block: TDP1 (human) enzyme inhibition | Potency, µM (top dose mostly 130 µM), for the others: at the highest dose activity change, negative = inhibition, actives largely listed as inhibitors | recombinant TDP1, AlphaScreen DNA substrate cleavage | Q9NUW8 | hit rate 0.28% among 350,000; further: potency means the concentration at half of the fitted maximal effect; nearly all actives have a fitted effect of over 40% in size
Target sequence (Q9NUW8 whole entry, looked up): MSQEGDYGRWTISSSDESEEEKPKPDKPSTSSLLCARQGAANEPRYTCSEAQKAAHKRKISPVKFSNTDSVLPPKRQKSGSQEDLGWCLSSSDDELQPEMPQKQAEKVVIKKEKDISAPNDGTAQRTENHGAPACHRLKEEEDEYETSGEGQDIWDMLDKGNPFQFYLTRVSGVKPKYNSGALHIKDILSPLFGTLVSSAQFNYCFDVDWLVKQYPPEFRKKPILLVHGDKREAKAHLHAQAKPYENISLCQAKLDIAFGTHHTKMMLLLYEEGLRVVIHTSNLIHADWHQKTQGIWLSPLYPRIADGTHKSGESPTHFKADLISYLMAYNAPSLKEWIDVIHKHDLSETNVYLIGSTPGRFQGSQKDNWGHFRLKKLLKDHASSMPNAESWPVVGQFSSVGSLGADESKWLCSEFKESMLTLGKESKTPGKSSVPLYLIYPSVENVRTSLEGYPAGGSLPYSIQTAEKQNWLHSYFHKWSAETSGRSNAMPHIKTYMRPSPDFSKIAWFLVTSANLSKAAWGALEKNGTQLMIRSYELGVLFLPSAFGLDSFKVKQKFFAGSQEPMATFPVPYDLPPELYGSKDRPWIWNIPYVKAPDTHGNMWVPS
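Compounds were preincubated with Tdp1 (1 nM final) for 15 min at room temperature before substrate (15 nM final) started a 5 min reaction; beads (10 ug/ml final) were then added for 10 min before AlphaScreen detection.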
DT40 TDP1 no CPT: qHTS for Inhibitors of human tyrosyl-DNA phosphodiesterase 1 (TDP1): qHTS in cells in absence of CPT. DT40 Tdp1-/- hTDP1 cells, no CPT, ATP luminescence, 48 h. Potency, µM (top dose mostly 46.2 µM), for inactives: at the top dose activity change, negative = growth inhibition, hits mostly inhibitors. hit rate 15% among 420,000; further: potency means the concentration at half of the fitted maximal effect; nearly all actives have a fitted effect of over 55% in size
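Growth of hTDP1-complemented DT40 Tdp1-knockout cells is measured by ATP luminescence after at least 48 hr compound exposure at 37 °C, with DMSO substituting for the 20 nM CPT used in the parallel screen.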
Six1-Eya2 inh: blocks human Six1 binding to Eya2; activity change, % (concentration not given with the values); AlphaScreen GST-Six1/His-Eya2 binding, biochemical; stronger effect = lower value; hit rate 0.56% among 360,000; in the data active means activity change below about -65%; inconclusive means mostly about -30% to -63%
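Compounds are tested against tagged Six1 and Eya2 proteins bridged by glutathione donor and nickel acceptor beads; after a one-hour incubation at 37 °C without light, AlphaScreen emission is recorded.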
IL-1B inflam inh: blocks inflammasome-driven IL-1 beta release | THP-1 LPS/ATP IL-1B secretion, AlphaLISA, 16 h; stronger effect = lower value | activity change, % at 57.5 µM | hit rate 4.7% among 360,000 | AID 743279; in the data active means activity change below about -50%; inconclusive means mostly about -30% to -49%
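THP-1 cells pretreated 1 hr with compounds (up to 57.5 uM final), then stimulated with LPS (250 ng/mL final) plus ATP (1.25 mM final); secreted IL-1B measured by AlphaLISA after 16 hr, decreased signal indicating inhibition.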
DT40 TDP1 CPT: DT40-hTDP1 cell growth loss with CPT; Potency, µM (doses to about 46.2 µM), without a hit: at the highest dose activity change, negative = growth inhibition, hits mostly inhibitors; hit rate 12% among 420,000; AID 686979; chicken DT40 Tdp1-/-;hTDP1 cells + 20 nM CPT, ATP luminescence, 48 h; further: potency means the concentration at half of the fitted maximal effect; nearly all actives have a fitted effect of over 55% in size
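Chicken DT40 Tdp1-/- cells stably complemented with human TDP1 were seeded at 400 cells/well in medium containing 20 nM camptothecin, exposed to pin-transferred compounds, and grown at 37 °C for at least 48 hr. Viability was read as ATP luminescence.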
CtBP-E1A blk: blocks the CtBP interaction with E1A | AlphaScreen GST-E1A/His-CtBP binding, 1536-well; stronger effect = lower value | activity change, % (concentration not given with the values) | hit rate 0.49% among 340,000 | AID 651724; in the data active means activity change below about -65%; inconclusive means mostly about -30% to -63%
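AlphaScreen with 125 nM GST-E1A and 125 nM His-CtBP (5X stocks) in Tris pH 8.0, 300 mM NaCl, BSA, Tween 20, TCEP. Compounds preincubated 2 h at 37 deg C, then glutathione donor/nickel acceptor beads added for 1 h at 37 deg C in dark.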
* hit, by the source's call; [ ] = another dose, or the depositor's remark. Unless noted, the call rests on the fitted dose curve; in most records, active means well fitted curve in the direction sought with a large enough effect; inconclusive means small, poorly fitted or top-dose-only effect, or another doubt; inactive means no such curve, though single readings can be large; an effect the other way counts as inactive or inconclusive. On the % scale 0 is the no-effect control and ±100 the full control effect.

Results for CCOC(=O)N1CCN(c2nc3ccc(C(=O)c4ccccc4)cc3n3cnnc23)CC1 ?
DT40 TDP1 no CPT: inconclusive; Six1-Eya2 inh: 7.3; IL-1B inflam inh: -10.8; DT40 TDP1 CPT: inconclusive; CtBP-E1A blk: -9.5

What do the screens show for `CCc1ccc(Nc2n[n+](-c3ccccc3)c(-c3ccc(C(=O)O)cc3)s2)cc1`?
DT40 TDP1 no CPT: -18.1%; Six1-Eya2 inh: -0.2; IL-1B inflam inh: 0.0; DT40 TDP1 CPT: -29.0%; CtBP-E1A blk: 3.7

What do the screens show for `CCCCS(=O)(=O)N1CN(S(=O)(=O)CCCC)C2NC(=O)NC21` (stereo not given)?
TDP1 block: 1.0%; DT40 TDP1 no CPT: -16.3%; Six1-Eya2 inh: 2.2; IL-1B inflam inh: 13.2; DT40 TDP1 CPT: 8.5%; CtBP-E1A blk: 5.4

How did CCc1ccc(S(=O)(=O)c2cn(CC)c3cc(N4CCCCC4)c(F)cc3c2=O)cc1 do in these assays?
TDP1 block: 3.7%; DT40 TDP1 no CPT: inconclusive; DT40 TDP1 CPT: inconclusive

Results for Cc1ccc(-c2cn3c(n2)sc2cc(C(=O)NCCC4=CCCCC4)ccc23)c(C)c1 ?
TDP1 block: -6.5%; DT40 TDP1 no CPT: 16.4µM*; DT40 TDP1 CPT: 16.4µM*

Results for C=CCSc1nnc(Cc2cc(=O)[nH]c(=O)[nH]2)n1-c1cc(C)ccc1C ?
TDP1 block: 7.8%; DT40 TDP1 no CPT: 6.7%; Six1-Eya2 inh: 0.8; IL-1B inflam inh: 25.8; DT40 TDP1 CPT: 7.9%; CtBP-E1A blk: 10.3

What do the screens show for `CCCC(=O)Nc1cccc(-c2nc3ncccc3o2)c1`?
TDP1 block: -1.3%[12.3 µM]; DT40 TDP1 no CPT: -20.3%; DT40 TDP1 CPT: -14.4%

Results for C[N+]1(CCC(=O)c2ccccc2)CCCCC1 ?
TDP1 block: 0.0%; DT40 TDP1 no CPT: 2.59µM*; Six1-Eya2 inh: 1.2; IL-1B inflam inh: 5.9; DT40 TDP1 CPT: 3.26µM*; CtBP-E1A blk: 6.4

What do the screens show for `COC(=O)c1ccccc1NC(=O)CSc1nc(-c2ccco2)cc(C(F)(F)F)n1`?
TDP1 block: -1.1%; DT40 TDP1 no CPT: 4.61µM*; Six1-Eya2 inh: 3.3; IL-1B inflam inh: 43.1; DT40 TDP1 CPT: 4.11µM*; CtBP-E1A blk: 7.0

Results for O=C(c1ccc(CS(=O)(=O)c2ccc(Br)cc2)o1)N1CCN(c2ccc(F)cc2)CC1 ?
TDP1 block: 6.1%; DT40 TDP1 no CPT: 23.1µM*; Six1-Eya2 inh: -1.0; IL-1B inflam inh: -8.0; DT40 TDP1 CPT: inconclusive; CtBP-E1A blk: 4.7

What do the screens show for `CC1=C(C(=O)OC2CCCCC2)C(c2cccs2)n2c(nc3ccccc32)N1` (stereo not given)?
TDP1 block: 7.9%; DT40 TDP1 no CPT: inconclusive; Six1-Eya2 inh: -6.8; IL-1B inflam inh: 2.6; DT40 TDP1 CPT: -19.4%; CtBP-E1A blk: 3.1

How did Cc1ccc(N2CC(C(=O)Nc3nnc(SCC(N)=O)s3)CC2=O)cc1C (stereo not given) do in these assays?
TDP1 block: 2.6%; DT40 TDP1 no CPT: 7.1%; Six1-Eya2 inh: 1.7; IL-1B inflam inh: 9.1; DT40 TDP1 CPT: -16.6%; CtBP-E1A blk: 0.0

Results for Cc1noc(C)c1COC(=O)c1cc(=O)[nH]c2ccccc12 ?
TDP1 block: 3.0%; DT40 TDP1 no CPT: -0.4%; Six1-Eya2 inh: 1.3; IL-1B inflam inh: -4.0; DT40 TDP1 CPT: -0.3%; CtBP-E1A blk: 1.4

How did CCN(CC)c1ccc(-n2c(C)c(C(C)=O)c(C(C)=O)c2C)cc1 do in these assays?
TDP1 block: 4.2%; DT40 TDP1 no CPT: 10.3µM*; Six1-Eya2 inh: -19.4; IL-1B inflam inh: -1.8; DT40 TDP1 CPT: 23.1µM*; CtBP-E1A blk: -17.8

Results for Cc1cc(N2CCN(c3ccc(F)cc3)CC2)nc(-c2ccccc2)n1 ?
TDP1 block: 2.4%; DT40 TDP1 no CPT: 8.2µM*; Six1-Eya2 inh: -22.5; IL-1B inflam inh: -19.6; DT40 TDP1 CPT: 9.2µM*; CtBP-E1A blk: -17.0

How did COc1ccc(/C=N/NC2=NS(=O)(=O)c3ccccc32)cc1 do in these assays?
DT40 TDP1 no CPT: 6.7%; Six1-Eya2 inh: -4.2; IL-1B inflam inh: 11.5; DT40 TDP1 CPT: 5.8%

How did O=C(NC1CCCCC1)C(c1ccccc1F)n1c(=O)c(-c2ccco2)nc2ccccc21 (stereo not given) do in these assays?
DT40 TDP1 no CPT: 16.4µM*; Six1-Eya2 inh: -2.9; IL-1B inflam inh: -2.8; DT40 TDP1 CPT: inconclusive; CtBP-E1A blk: 7.2

What do the screens show for `CCN(C(=O)CSc1nnc(Nc2ccccc2C)s1)C1CCS(=O)(=O)C1` (stereo not given)?
TDP1 block: 3.2%; DT40 TDP1 no CPT: -27.7%; Six1-Eya2 inh: 5.6; IL-1B inflam inh: -3.1; DT40 TDP1 CPT: -9.1%; CtBP-E1A blk: 12.6

Results for O=C(NC1CCOCC1)C1CCC(=O)N(Cc2cccc(C(F)(F)F)c2)C1 (stereo not given) ?
TDP1 block: 2.6%; DT40 TDP1 no CPT: -5.1%; Six1-Eya2 inh: 5.4; IL-1B inflam inh: -0.4; DT40 TDP1 CPT: -10.1%; CtBP-E1A blk: 1.6

What do the screens show for `COc1ccc(OC)c(S(=O)(=O)N2CCN(CC(O)COc3ccc(C#N)cc3)CC2)c1` (stereo not given)?
TDP1 block: 2.1%; DT40 TDP1 no CPT: 23.1µM*; Six1-Eya2 inh: -1.6; IL-1B inflam inh: 0.3; DT40 TDP1 CPT: inconclusive; CtBP-E1A blk: -11.8

Results for CCn1c(=O)n(CC)c2cc(S(=O)(=O)N3CCC(c4ccccc4)CC3)ccc21 ?
TDP1 block: 9.1%; DT40 TDP1 no CPT: inconclusive; Six1-Eya2 inh: -9.9; IL-1B inflam inh: 13.2; DT40 TDP1 CPT: inconclusive; CtBP-E1A blk: -3.6

Results for NC(=O)CN1CCN(C2CC(=O)N(CCc3ccccc3)C2=O)CC1 (stereo not given) ?
TDP1 block: 5.5%; DT40 TDP1 no CPT: 22.9%; Six1-Eya2 inh: -6.7; IL-1B inflam inh: -16.5; DT40 TDP1 CPT: 6.3%; CtBP-E1A blk: 0.0

Results for CNc1oc(-c2ccccc2Cl)nc1P(=O)(c1ccccc1)c1ccccc1 ?
TDP1 block: 7.0%; DT40 TDP1 no CPT: 14.6µM*; Six1-Eya2 inh: -5.3; IL-1B inflam inh: -78.5*; DT40 TDP1 CPT: inconclusive; CtBP-E1A blk: -6.9
